Screening results from PubChem.
The list is not random: actives were taken first. Their share in the collection is about 6.2%.
S2 tox – reduces viability in counter-screen for ATXN expression inhibitors; AID 651635; 400,000 tested, 0.49% active; S2 cells (HEK-293 line with an ATXN2-luciferase reporter) viability, CellTiter-Fluor protease fluorescence, 24 h; Potency, µM (top dose mostly 56.7 µM), usual class: cytotoxic; also: nearly all actives have a fitted effect of over 40% in size
KB-3-1 tox – KB-3-1 parental cell cytotoxicity. KB-3-1 viability, CellTiter-Glo ATP luminescence, 72 h. Potency, µM (series often up to 46.1 µM), actives largely listed as cytotoxic. AID 1347075. 400,000 tested, 1.4% active; also: nearly all actives have a fitted effect of over 60% in size
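Using CellTiter-Glo luminescence, growth of non-resistant KB-3-1 adenocarcinoma cells is assessed 72 h after pin-tool compound addition at 37 °C. Normalized responses across the concentration series yield fitted curves.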
HT1080NT lethal – kills 2HG-producing HT-1080-NT fibrosarcoma cells. HT-1080-NT fibrosarcoma viability, CellTiter-Glo ATP luminescence, 48 h. Potency, µM (top dose mostly 46.1 µM), hits mostly cytotoxic. 360,000 tested, 1.6% active;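 also: NT is the 2HG producing partner of a matched IDH1 knockdown line; nearly all actives have a fitted effect of over 55% in size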
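Viability by CellTiter-Glo luminescence after 48 h compound exposure at 37C of HT-1080-NT cells (750/well, RPMI, 5% FBS). % activity scaled between DMSO wells and medium-only wells, then curve-fitted and categorized by curve class.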
KB-V1 cytotox – kills drug-selected multidrug resistant KB-V1 cells; KB-V1 MDR cells viability, CellTiter-Glo, 72 h; Potency, µM (top dose mostly 46.1 µM), usual class: cytotoxic; 400,000 tested, 3.4% active; AID 1347076; also: nearly all actives have a fitted effect of over 60% in size
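Luminescent ATP read-out (CellTiter-Glo, 10 min) measures survival of drug-selected KB-V1 MDR cells after 72 h, 37 degrees C compound exposure. Medium: phenol-red-free DMEM, 10% FBS. Values from fitted concentration-response curves.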
ATXN2 expr inh – inhibitors of ATXN2 expression. Potency, µM (highest dose often 57 µM), actives largely listed as inhibitors. 360,000 tested, 0.72% active. HEK-293 ATXN2-luciferase reporter, luminescence, 24 h; also: nearly all actives have a fitted effect of over 55% in size
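ATXN2-luciferase reporter cells (luciferase flanked by upstream and downstream ATXN2 gene portions) were treated 24 h at 37 °C with compounds at up to 57 uM. SteadyGlo luminescence gave expression; GF-AFC fluorescence gave viability.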
HT1080 IDH1KD tx – kills HT-1080 cells with IDH1 knockdown; HT-1080 IDH1 knockdown viability, ATP luminescence, 48 h; Potency, µM (highest dose often 46.1 µM), most hits filed as cytotoxic; 360,000 tested, 2% active; AID 686971
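Knockdown cells (IDH1KD HT-1080) received compounds 2 h after plating at 750 cells/well and were kept 48 h at 37 °C in 5% FBS RPMI. A CellTiter-Glo luminescence read gave % activity for curve fitting.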
Hits are given with their value; [ ] = remark or other dose. Calls follow the shape of the dose curve; as a rule, active = well fitted curve in the direction sought with a large enough effect; inconclusive = small, poorly fitted or top-dose-only effect, or another doubt; inactive = no such curve, though single readings can be large; an effect the other way counts as inactive or inconclusive.

What do the screens show for `CCc1c(C)nc2ncnn2c1N1CCCC(C(=O)NCc2ccco2)C1` (configuration not stated)?
S2 tox: inactive; KB-3-1 tox: inconclusive; HT1080NT lethal: inactive; KB-V1 cytotox: inactive; ATXN2 expr inh: inactive; HT1080 IDH1KD tx: inactive

How did CN(C)CCNC(=O)c1cccc(-c2cc(NC=O)c3ncc(-c4cccc(C(F)(F)F)c4)n3c2)c1 do in these assays?
S2 tox: 28.2µM; KB-3-1 tox: inactive; HT1080NT lethal: 29.1µM; KB-V1 cytotox: inactive; ATXN2 expr inh: 22.4µM; HT1080 IDH1KD tx: 16.4µM

How did O=[N+]([O-])c1ccc(OCc2cnc(Cl)s2)c([N+](=O)[O-])c1 do in these assays?
S2 tox: inactive; KB-3-1 tox: 6.5µM; HT1080NT lethal: inactive; KB-V1 cytotox: 1.2µM; ATXN2 expr inh: inactive; HT1080 IDH1KD tx: inactive

How did Oc1ccc(/C=N/Nc2ccnc3cc(Cl)ccc23)c(O)c1 do in these assays?
S2 tox: inconclusive; KB-3-1 tox: inactive; HT1080NT lethal: inactive; KB-V1 cytotox: inactive; HT1080 IDH1KD tx: inactive

How did CCc1ccc(-c2cc(C)no2)cc1S(=O)(=O)NCc1ccccc1OC do in these assays?
S2 tox: inconclusive; KB-3-1 tox: inactive; HT1080NT lethal: inactive; KB-V1 cytotox: inactive; HT1080 IDH1KD tx: inactive

Results for O=C(c1cccs1)N1CCN(c2cccc(Cl)c2)CC1 ?
S2 tox: inactive; KB-3-1 tox: inactive; HT1080NT lethal: inactive; KB-V1 cytotox: inactive; ATXN2 expr inh: inactive; HT1080 IDH1KD tx: inactive

What do the screens show for `CCCCC(=O)NC(c1ccc(OC)cc1)c1ccc2cccnc2c1O` (configuration not stated)?
S2 tox: inconclusive; KB-3-1 tox: inconclusive; HT1080NT lethal: inconclusive; KB-V1 cytotox: inactive; HT1080 IDH1KD tx: inconclusive

Results for CCN(CC)C(=O)c1sc2c(c1C)c(=O)n(Cc1ccccc1)c(=O)n2Cc1c(C)cc(C)cc1C ?
S2 tox: inactive; KB-3-1 tox: inactive; KB-V1 cytotox: inactive; ATXN2 expr inh: inactive

What do the screens show for `CCC(=O)Oc1ccc2c(=O)c(-c3ccc4ccccc4n3)c(CC)oc2c1C`?
S2 tox: inactive; KB-3-1 tox: inactive; HT1080NT lethal: inactive; KB-V1 cytotox: 13µM; ATXN2 expr inh: inactive; HT1080 IDH1KD tx: inconclusive

Results for Cc1cc(C=c2sc3nc4ccccc4n3c2=O)c(C)n1-c1ccccc1 ?
ATXN2 expr inh: 0.24µM

How did Cc1nc(SCC(=O)Nc2ccc(F)cc2)c(C#N)c(C)c1CC(=O)c1ccc(Br)cc1 do in these assays?
S2 tox: inconclusive; KB-3-1 tox: 16µM; HT1080NT lethal: inactive; KB-V1 cytotox: inconclusive; ATXN2 expr inh: inconclusive; HT1080 IDH1KD tx: inactive

How did N#CC(C#N)=C1C=CC=CN1/C(=C\c1ccccc1Cl)C(=O)c1ccccc1 do in these assays?
S2 tox: inconclusive; KB-3-1 tox: inconclusive; HT1080NT lethal: inconclusive; KB-V1 cytotox: inconclusive; ATXN2 expr inh: 13µM; HT1080 IDH1KD tx: 2.6µM

How did CSc1ccc(-c2ccc(C(=O)NCC3CCCO3)c(N3CCC(O)CC3)n2)cc1 (configuration not stated) do in these assays?
S2 tox: inactive

What do the screens show for `Cc1ccccc1N(C(=O)Cc1c[nH]c2ccccc12)C(C(=O)NC1CCCCC1)c1ccco1` (configuration not stated)?
S2 tox: inactive; KB-3-1 tox: inactive; HT1080NT lethal: inconclusive; KB-V1 cytotox: inconclusive; ATXN2 expr inh: inactive; HT1080 IDH1KD tx: inconclusive

How did Cc1cc(NC(=O)Cn2c(=O)nc(-c3ccccc3F)c3cc(Cl)ccc32)ccc1Br do in these assays?
S2 tox: inactive; KB-3-1 tox: inactive; KB-V1 cytotox: inactive; ATXN2 expr inh: inactive

How did O=C(NCc1ccc(N2CCCC2=O)cc1)c1cccc(Cl)c1 do in these assays?
S2 tox: inactive; KB-3-1 tox: inactive; HT1080NT lethal: inactive; KB-V1 cytotox: inactive; ATXN2 expr inh: inactive; HT1080 IDH1KD tx: inactive

What do the screens show for `COc1ccc(C(=O)N/N=C/c2ccccc2OC(=O)c2ccccc2)cc1`?
S2 tox: inconclusive; KB-3-1 tox: 18.4µM; HT1080NT lethal: 4.61µM; KB-V1 cytotox: 13µM; ATXN2 expr inh: inactive; HT1080 IDH1KD tx: 4.11µM

What do the screens show for `Cc1cc(C)cc(-n2nnc(C(=O)NCc3ccc4c(c3)OCO4)c2N)c1`?
S2 tox: inconclusive; KB-3-1 tox: inactive; HT1080NT lethal: inactive; KB-V1 cytotox: 8.2µM; ATXN2 expr inh: inactive; HT1080 IDH1KD tx: inactive

What do the screens show for `COc1ccc(OC)c(CN2CCN(C(=O)c3cccs3)CC2)c1`?
S2 tox: inactive; KB-3-1 tox: inactive; HT1080NT lethal: inactive; KB-V1 cytotox: 21µM; ATXN2 expr inh: inactive; HT1080 IDH1KD tx: inactive

What do the screens show for `CCOC(=O)/C=C1\CN(Cc2ccc(OC)cc2)S(=O)(=O)c2ccc(C(F)(F)F)cc21`?
KB-3-1 tox: inactive; KB-V1 cytotox: inconclusive

Results for Cc1nc(SCc2nc3ccc(C(F)(F)F)cc3[nH]2)c2oc3ccccc3c2n1 ?
S2 tox: inconclusive; KB-3-1 tox: 16.4µM; KB-V1 cytotox: inactive; ATXN2 expr inh: inconclusive

What do the screens show for `C=CCOC(=O)C(C#N)c1nc2ccccc2nc1N1CCN(Cc2ccc3c(c2)OCO3)CC1` (configuration not stated)?
S2 tox: inactive; KB-3-1 tox: inactive; HT1080NT lethal: inactive; KB-V1 cytotox: 23.1µM; ATXN2 expr inh: inactive; HT1080 IDH1KD tx: inactive

Results for COc1ccc(-c2nnn3c2nc(NCc2ccc(C)cc2)c2ccccc23)cc1 ?
S2 tox: inactive; KB-3-1 tox: inactive; KB-V1 cytotox: inconclusive; ATXN2 expr inh: inactive

Results for Clc1ccc(-n2cccc2CN2CCOc3ccc(CN4CCOCC4)cc3C2)nc1 ?
S2 tox: inactive

How did CCCCc1c(-c2ccccc2)ncn1CCc1ccccc1OC do in these assays?
KB-3-1 tox: inconclusive; HT1080NT lethal: inconclusive; KB-V1 cytotox: 10.3µM; ATXN2 expr inh: inconclusive; HT1080 IDH1KD tx: inconclusive

Results for O=C(NCCc1ccncc1)c1cnn(-c2ncc3c(n2)-c2ccccc2CCC3)c1C1CC1 ?
S2 tox: inactive

What do the screens show for `CCc1ccccc1NC(=O)CSc1ncc2c(n1)-c1ccccc1N(C)S2(=O)=O`?
S2 tox: inactive; KB-3-1 tox: inactive; KB-V1 cytotox: inactive; ATXN2 expr inh: inactive

What do the screens show for `COc1ccc(/C=N/N2C(=N)SCC2=O)cc1`?
S2 tox: inactive; KB-3-1 tox: 7.3µM; HT1080NT lethal: inactive; KB-V1 cytotox: 2.6µM; ATXN2 expr inh: inactive; HT1080 IDH1KD tx: inactive
